Compound activity from PubChem BioAssay.
LDHA inh: LDHA (human) enzyme inhibition. P00338. purified LDHA, NADH/diaphorase-resazurin fluorescence; hits give low values. 0.15% of 480,000 active. activity change, % (values are at about 110 or 230 µM); in the data active = activity change below about -30%; inconclusive = mostly about -25% to -30%
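LDH5 2 nM; NADH 0.06 mM, pyruvate 0.2 mM; 200 mM Tris pH 7.4, EDTA, Tween-20; 5 min RT. Detection: diaphorase 0.133 mg/mL + resazurin 37 µM, fluorescence ex540/em590 at 0 and 20 min; normalized to enzyme-free and DMSO wells.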
12-LOX inh: ALOX12 (human) lipoxygenase inhibition; purified 12hLO, xylenol orange hydroperoxide absorbance; Potency, µM (highest dose often 108 µM), actives largely listed as inhibitors; 1.1% of 580,000 active; P18054
Target sequence (P18054 whole entry, looked up): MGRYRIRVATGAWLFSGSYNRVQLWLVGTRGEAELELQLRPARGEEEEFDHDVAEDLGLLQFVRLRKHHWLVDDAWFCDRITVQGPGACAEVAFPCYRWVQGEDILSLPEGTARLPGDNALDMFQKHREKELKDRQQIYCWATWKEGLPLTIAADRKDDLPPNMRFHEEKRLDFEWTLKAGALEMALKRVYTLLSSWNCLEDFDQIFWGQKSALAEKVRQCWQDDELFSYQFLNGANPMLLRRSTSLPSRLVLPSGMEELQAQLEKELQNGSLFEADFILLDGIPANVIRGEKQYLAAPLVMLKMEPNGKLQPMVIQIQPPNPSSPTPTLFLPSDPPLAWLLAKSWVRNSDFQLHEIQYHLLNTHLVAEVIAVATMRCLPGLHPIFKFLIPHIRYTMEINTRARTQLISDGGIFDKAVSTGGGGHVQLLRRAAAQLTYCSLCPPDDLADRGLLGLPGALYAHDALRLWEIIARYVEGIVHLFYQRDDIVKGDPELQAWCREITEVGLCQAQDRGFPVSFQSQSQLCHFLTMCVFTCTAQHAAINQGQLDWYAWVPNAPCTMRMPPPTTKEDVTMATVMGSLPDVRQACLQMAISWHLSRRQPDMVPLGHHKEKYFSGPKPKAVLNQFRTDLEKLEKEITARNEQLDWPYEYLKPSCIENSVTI
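Purified human 12hLO (150 nM final) in 25 mM Hepes, 0.01% Triton X-100, pH 7.0 was preincubated 15 min at room temperature with compound. Then 40 uM arachidonic acid was added, 30 min. Hydroperoxide was read by Fe-XO absorbance ratio 573/405 nm.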
ERG Ets-DNA blk: blocks human ERG Ets domain binding to DNA | P11308 | fluorescence polarization, His-ERG Ets domain / labelled DNA | Potency, µM (series often up to 76.9 µM), most hits filed as inhibitors | 0.028% of 370,000 active; active = well fitted inhibition curve with a large enough effect in the polarisation, with a control signal flat; inconclusive = small, poorly fitted or top-dose-only effect, or effect the other way, or a change in a side signal; inactive = no such curve, though single readings can be large or run the other way; the % refers to the polarisation;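 note: polarization taken with two DNA probes labelled with fluorescein and Texas red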
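His-tagged ERG Ets domain (1 uM in the protein solution; 300mM KCl, 50mM Tris-HCl, 1mM EDTA, 1mM DTT, pH 7.5) received compound, then a probe mix of 5 nM fluorescein-DNA and 100nM Texas-615-DNA. Fluorescence polarization was read for both dyes.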
Nrf2 ARE act: activators of Nrf2 (ARE) signaling; AREc32 ARE-luciferase reporter (MCF7-derived line), luminescence, 24 h; 0.31% of 410,000 active; Potency, µM (highest dose often 46.1 µM), most hits filed as activators; note: nearly all actives have a fitted effect of over 65% in size
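AREc32 cells carrying an ARE-driven firefly luciferase, 1000 cells/well in OPTI-MEM with 5% FBS, dosed after overnight attachment and incubated 24 hr at 37 deg C. Steady-Glo luminescence read after 30 min at RT.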
Nrf2 inh: Nrf2 pathway inhibition | AID 504444 | Potency, µM (highest dose often 46 µM), hits mostly inhibitors | 2.1% of 360,000 active | A549 ARE-Fluc reporter, luciferase luminescence, 18-24 h; note: nearly all actives have a fitted effect of over 60% in size
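Quantitative HTS in A549 cells stably bearing an antioxidant response element-firefly luciferase construct. Inhibition of Nrf2-driven transcription was scored by luminescence after 18-24 h of compound exposure at 37 °C.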
A549 tox: counter-screen for Nrf2 inhibitors: cytotoxicity in A549 cells | A549 ARE-Fluc cells, CellTiter-Fluor viability, 18-24 h | Potency, µM (titrated, usually from 46 µM), usual class: inhibitors | 0.16% of 390,000 active | AID 504648
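A549 ARE-Fluc cells in 5% FBS OPTI-MEM, 5000 cells/well, rested 2 h then exposed to compounds in concentration-response for 18-24 h at 37 °C. Viability by CellTiter-Fluor fluorescence (Ex 405/Em 525) after 30 min; luciferase luminescence (BugLite, 15 min, RT) read afterwards.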
Large screens that a line does not name were inactive; ! = a repeat was not active. An excerpt weighted towards active compounds, which were near 2.7% of everything screened. Unless noted, calls come from the whole dose curve; as a rule, active = well fitted curve in the direction sought with a large enough effect; inconclusive = small, poorly fitted or top-dose-only effect, or another doubt; inactive = no such curve, though single readings can be large; an effect the other way counts as inactive or inconclusive.

COc1ccc(CCNc2oc(-c3ccc(OC)c(OC)c3)nc2C#N)cc1OC	12-LOX inh inconclusive (no result: ERG Ets-DNA blk, Nrf2 ARE act, Nrf2 inh, A549 tox)
CCc1ccc(/C=C\C(=O)N2CCc3ccccc3C2)cc1	Nrf2 inh inconclusive
CCOC(=O)c1c(C)c(-c2ccccc2)n(CC(=O)Nc2cc(OC)ccc2OC)c1C	none (no result: ERG Ets-DNA blk, Nrf2 ARE act, Nrf2 inh, A549 tox)
O=C(Nc1ccc2cn[nH]c2c1)c1ccc2c(c1)OCCN(c1ccccc1)C2	none (no result: LDHA inh, ERG Ets-DNA blk, Nrf2 ARE act, Nrf2 inh, A549 tox)
CS(=O)(=O)N(CC(O)CON=C1c2ccccc2-c2ccccc21)c1ccc(F)cc1 (stereo not given)	Nrf2 inh 8.2µM (no result: ERG Ets-DNA blk)
Cc1c(C(=O)NCC2COc3ccccc3O2)oc2ccc(S(=O)(=O)N3CC(C)CC(C)C3)cc12 (stereo not given)	none (no result: ERG Ets-DNA blk)
Cc1nn(-c2ccccc2)cc1C(=O)N1CCC(C(C)C(=O)NCc2ccccc2)CC1 (stereo not given)	none (no result: ERG Ets-DNA blk, Nrf2 ARE act, Nrf2 inh, A549 tox)
COCCNc1nc2c(c(=O)n(Cc3ccc(OC)cc3)c(=O)n2C)n1C	none
COc1ccc(NC(=O)c2ccc(CN3CCc4ccccc4C3)cc2)cc1OC	Nrf2 inh 20.6µM
Cc1cccc(-n2ncc3c(NCc4cccnc4)ncnc32)c1	Nrf2 inh inconclusive
COc1cccc(CNC(=O)c2ccc(NC(=O)N3CCSc4nc(C)cc(C)c43)cc2)c1	none (no result: ERG Ets-DNA blk, Nrf2 ARE act, Nrf2 inh, A549 tox)
COc1ccc2c(c1)C1NC(=S)N[C@@](C)(O2)C1C(=O)Nc1ccccc1 (stereo not given in full)	12-LOX inh inconclusive
CC(C)NC(=O)CNC(=O)C(=O)Nc1ccc2cc[nH]c2c1	none (no result: ERG Ets-DNA blk, Nrf2 ARE act, Nrf2 inh, A549 tox)
CCn1c(SCc2cccc(C(F)(F)F)c2)nnc1-c1ccco1	12-LOX inh 50µM
Cc1ccc(-c2csc(-c3ccc(O)cc3)n2)cc1	12-LOX inh inconclusive (no result: ERG Ets-DNA blk, Nrf2 ARE act, Nrf2 inh, A549 tox)
CC(C)OCCCN(Cc1ccco1)C(=O)c1cc2c(s1)-c1ccccc1OC2	Nrf2 inh 16µM
COc1ccc([C@H]2Cc3cc(O)cc(O)c3C(=O)O2)cc1O	12-LOX inh 22µM
CC1(C)CC(=O)C2=C(C1)NC(Nc1nc3ccccc3o1)=NC2c1cccc(Cl)c1 (stereo not given)	LDHA inh -30.3 (no result: ERG Ets-DNA blk, Nrf2 ARE act, Nrf2 inh, A549 tox)
CC(C)(C)c1cc(N/C=C/C(=O)C(F)(F)F)cc(C(C)(C)C)c1	none (no result: ERG Ets-DNA blk, Nrf2 ARE act, Nrf2 inh, A549 tox)
COc1ccc(C(=O)NC(=S)NNC(=O)[C@H]2C[C@@H]2c2ccccc2)cc1OC	12-LOX inh inconclusive, Nrf2 inh 16µM
Cc1c(C(=O)NCc2ccccc2)oc2ccc(S(=O)(=O)N3CCC4(CC3)OCCO4)cc12	Nrf2 inh 21µM
Cc1ccc(C(=O)N2CCCC(C(=O)c3ccc(Cl)cc3C)C2)cn1 (stereo not given)	none
O=c1oc(-c2ccc(O)c(O)c2)cc2cccc(O)c12	12-LOX inh 4.5µM, Nrf2 ARE act inconclusive
CCCCCC1CCC(c2ccc(C(=O)CCN(C)C)cc2)CC1 (stereo not given)	12-LOX inh 7.94µM (no result: ERG Ets-DNA blk, Nrf2 ARE act, Nrf2 inh, A549 tox)
COc1ccc(C2(C(=O)N3CC4CC(C3)[C@H]3CCCC(=O)N3C4)CCCCC2)cc1 (stereo not given in full)	none (no result: LDHA inh, ERG Ets-DNA blk, Nrf2 ARE act, Nrf2 inh, A549 tox)
NC(=O)CC(NC(=O)c1ccc(Br)cc1)c1ccc(N2CCC(Cc3ccccc3)CC2)c([N+](=O)[O-])c1 (stereo not given)	12-LOX inh inconclusive, Nrf2 inh inconclusive
Cc1ccc(-c2cc(C(=O)Nc3ccc(C#N)cc3)c3ccccc3n2)o1	12-LOX inh 12.6µM (no result: ERG Ets-DNA blk, Nrf2 ARE act, Nrf2 inh, A549 tox)
O=S(=O)(Nc1nc2ccccc2nc1NCc1ccco1)c1ccccc1	none
COCCCNC(=O)Cc1c(C)c2c(OC)cc(C)cc2oc1=O	12-LOX inh inconclusive (no result: ERG Ets-DNA blk, Nrf2 ARE act, Nrf2 inh, A549 tox)
OCCNc1c2ccccc2nc2c(F)c(F)c(F)c(F)c12	Nrf2 ARE act 11µM
Cc1ccc(-c2[nH]ncc2CN)cc1C	none (no result: LDHA inh, ERG Ets-DNA blk, Nrf2 ARE act, Nrf2 inh, A549 tox)
N=c1nc2n(cc1F)C1OC(CO)C(O)C1O2 (stereo not given)	Nrf2 inh 0.13µM, A549 tox inconclusive
Cc1c(C(=O)Nc2ccc(F)cc2)nnn1-c1cccc(C(F)(F)F)c1	Nrf2 inh 21µM
Cc1cc(C(=O)CSc2nnc(-c3cccs3)n2Cc2ccccc2)c(C)n1C	none
